47 compounds from ChEMBL document CHEMBL3433997, “St. Jude Leishmania screening dataset” (2016) can be followed below.

Common to all, as to type: functional
Test [1] concerns the target Solute carrier family 2, facilitated glucose transporter member 1 (Homo sapiens) (UniProt P11166). Kind of test: ST_JUDE_LEISH: Cytotoxicity at 2uM final concentration against transgenic Leishmania Mexicana promastigotes LmGLUT1 that are glucose transport deficient and complemented with the human glucose transporter GLUT1. Activity is measured by DNA content using SYBR green in vitro.

The target in test [2] is Hexose transporter 1 (Plasmodium falciparum) (UniProt O97467). Put plainly: ST_JUDE_LEISH: Cytotoxicity at 2uM final concentration against transgenic Leishmania Mexicana promastigotes LmPfHT that are glucose transport deficient and complemented with the Plasmodium falciparum hexose transporter. Activity is measured by DNA content using SYBR green in vitro.
The target in test [3] is Glucose transporter (Leishmania mexicana) (UniProt O61059). Put plainly: ST_JUDE_LEISH: Cytotoxicity at 2uM final concentration against transgenic Leishmania Mexicana promastigotes LmGT2 that are glucose transport deficient and complemented with the L. Mexicana glucose transporter 2. Activity is measured by DNA content using SYBR green in vitro.

Chain of Solute carrier family 2, facilitated glucose transporter member 1 (Homo sapiens) (P11166 whole entry): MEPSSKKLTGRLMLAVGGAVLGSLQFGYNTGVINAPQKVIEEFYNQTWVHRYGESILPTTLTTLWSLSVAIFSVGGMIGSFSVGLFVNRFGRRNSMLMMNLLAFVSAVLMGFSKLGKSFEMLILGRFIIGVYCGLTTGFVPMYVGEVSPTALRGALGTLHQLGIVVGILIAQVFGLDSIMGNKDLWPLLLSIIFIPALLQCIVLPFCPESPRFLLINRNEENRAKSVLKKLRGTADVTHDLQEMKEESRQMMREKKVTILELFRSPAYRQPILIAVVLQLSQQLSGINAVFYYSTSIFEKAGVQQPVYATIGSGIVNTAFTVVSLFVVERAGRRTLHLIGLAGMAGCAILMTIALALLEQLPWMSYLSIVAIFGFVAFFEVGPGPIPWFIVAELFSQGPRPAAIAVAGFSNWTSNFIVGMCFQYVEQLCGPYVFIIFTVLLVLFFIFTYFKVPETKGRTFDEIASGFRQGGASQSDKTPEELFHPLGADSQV

Regarding `Cc1ccc(CNC(=O)[C@H](CCCN)Nc2nc(NCC3CCCCC3)ncc2C)cc1`, the inhibition in test [1] stood at 3.55%; in test [2], 2.8%; in test [3], 2.97%.

Take `CCC(CSC1CCCCC1)N(C)CCN(C)C(CC)CSC1CCCCC1` (stereo unspecified): the figures for the inhibition in test [1], in test [2] and in test [3] were 7.39%, 36.7% and 4.54%, respectively.

With `CC(C)(CNCc1ccc(Cl)cc1)c1nc(-c2ccc(Cl)c(O)c2)c(-c2ccncc2)[nH]1`, the inhibition is 0.66% in test [1], 0.31% in test [2] and -1.23% in test [3].

For `COc1cc2nc(Nc3ccc4c(ccn4Cc4ccccc4)c3)nc(Nc3ccc4c(ccn4Cc4ccccc4)c3)c2cc1OC`, the figures for the inhibition in test [1], in test [2] and in test [3] were 1.55%, 1.97% and 3.43%, respectively.

Turning to `N=C(N)c1cc(Cl)cc(NC(=O)Nc2cc(Cl)cc(C(=N)N)c2)c1`, the inhibition in test [1] came out at 2.37%; in test [2] it was 1.25%; in test [3], 1.53%.

`CCN(CC)CCN(Cc1ccc(-c2ccc(C(F)(F)F)cc2)cc1)C(=O)Cn1c(CCc2c(F)ccc(F)c2F)nc(=O)c2ccccc21`: the inhibition was determined as 0.63% in test [1], 1.87% in test [2] and 1.43% in test [3].

Regarding `FC(F)(F)c1cc(C(F)(F)F)c2cc(CNCCCNc3nc4ccccc4[nH]3)[nH]c2c1`, the inhibition was -1.02% in test [1], 0.32% in test [2] and -1.92% in test [3].

In the case of `CCN(CC)C(=O)C(=O)c1c[nH]c2ccc(Cl)cc12`, the inhibition in test [1] is 3.24%; in test [2], 0.07%; in test [3], 0.85%.

On to `O=C(Nc1ccc(-c2ccc(-c3nc4ccccc4[nH]3)cc2)cc1)Nc1ccc(Cl)c(Cl)c1`, for which the inhibition in test [1] was 3.78%; in test [2] it was 2.21%; in test [3], -4.96%.

Regarding `Cc1cccc2nc(-c3cccc(-c4cccc(NC(=O)c5ccc(C(N)=O)cc5)c4)c3)[nH]c12`, the inhibition in test [1] came out at 0.33%; in test [2], 1.11%; in test [3] it was 1.3%.

Regarding `COc1ccccc1CCNc1nc(C)cc(N[C@@H](Cc2ccccc2)C(=O)Nc2ccccc2)n1`, the inhibition in test [1] is 12%; in test [2] it was 10.7%; in test [3], 8.65%.

As for `COc1ccc(-c2cnc3ccc(NC4CCC(O)CC4)nn23)cn1` (stereo unspecified), the inhibition in test [1] was determined as 2.52%; in test [2] it was 0.45%; in test [3], 0.93%.

As for `CCCN(CCC)S(=O)(=O)c1ccc(C(=O)Nc2nc3ccc(-c4cc(=O)[nH]c(Nc5ccccc5Cl)n4)cc3[nH]2)cc1`, the inhibition in test [1] came out at 4.09%; in test [2], 5.1%; in test [3], 4.26%.

`Cc1cc(F)ccc1-c1nc(N(C)CCN(C)C(=O)N(C)c2ccccc2)nc2c1ccc(=O)n2-c1c(F)cccc1F`: the inhibition in test [1] is 2.99%; in test [2], 3.18%; in test [3], 9.88%.

Consider `N#Cc1ccc(-c2ccc(C(=O)NCCCCN3CCC(c4cc(Br)c5c(c4O)CCCC5)CC3)cc2)cc1`, for which the inhibition was 0.25% in test [1], 0.94% in test [2] and -0.42% in test [3].

Regarding `CCN(CCCN1CCCCC1)c1cc(C)nc(Nc2ccc(C(C)C)cc2)n1`, the inhibition in test [1] was -0.68%; in test [2] it was 1.56%; in test [3], 2.4%.

As to `O=C(/C=C/c1ccc(Cl)c(Cl)c1)NCCCCCN1CCC(CCCNC(=O)Nc2ccc(C(F)(F)F)cc2)CC1`, the inhibition in test [1] is -1.43%; in test [2], -2.93%; in test [3] it was -1.92%.

`CS(=O)(=O)c1ccc(CNCc2ccc(-c3cccc(-c4nc5ccccc5[nH]4)c3)cc2)cc1`: the inhibition in test [1] stood at 17.3%; in test [2] it was 15.6%; in test [3], 14%.

For the compound `Fc1ccc2[nH]c(-c3cccc(-c4cccc(CNCCN5CCNCC5)c4)c3)nc2c1`, the inhibition in test [1] was determined as 2.5%; in test [2], 2.3%; in test [3] it was 0.88%.

As to `O=C(Cc1ccc(NC(=O)c2ccc(O)c(-c3ccc(Cl)c(Cl)c3)c2)cc1)NCc1cccc(C(F)(F)F)c1`, the inhibition stood at 2.33% in test [1], 2.65% in test [2] and 1.16% in test [3].

For `O=C(Cc1n[nH]c(=O)c2ccccc12)Nc1cccc(C(=O)Nc2cccc(C(F)(F)F)c2)c1`, the inhibition in test [1] turned out to be 3.52%; in test [2] it was 4.12%; in test [3], 2.16%.

Take `N#Cc1cccc(C(=O)Nc2cccc(-c3ccc(CN4CCC(O)CC4)cc3)c2)c1`: the inhibition in test [1] is 3.3%; in test [2], -0.89%; in test [3] it was 0.83%.

Take `O=C(Nc1ccccc1)N(Cc1cccc(-c2ccc(CNC3CCCC3)cc2)c1)C1CCN(Cc2ccccc2)CC1`: the results for the inhibition in test [1], in test [2] and in test [3] were 5.58%, 4.72% and 2.99%, respectively.

For `CCN(CC)/C(=N\C(=N)NCCCCCCNC(=N)/N=C(\Nc1ccc(Cl)cc1)N(CC)CC)Nc1ccc(Cl)cc1`, the inhibition is 0.25% in test [1], -0.21% in test [2] and -0.92% in test [3].

Consider `Cn1nc(C(F)(F)F)c(-c2ccc(Br)cc2)c1NC(=O)Cc1ccccc1F`, for which the inhibition in test [1] was -1.83%; in test [2], 3.22%; in test [3], -2.17%.

On to `O=[N+]([O-])c1cccc(CNCC2CCN(Cc3ccc4ccccc4c3)CC2)c1`, for which the inhibition in test [1] amounted to 16.5%; in test [2], 3.55%; in test [3] it was 2.23%.

As to `CC(C)(C)c1nn(-c2ccc(Cl)cc2)c2[nH]c(=O)c(CNC3CCCC3)cc12`, the inhibition was 7.6% in test [1], 6.85% in test [2] and 8.31% in test [3].

For the compound `COc1ccc(-c2cccc(CNC3CCN(C)CC3)c2)cc1S(=O)(=O)NCc1ccccc1`, the inhibition in test [1] turned out to be 4.97%; in test [2], 4.06%; in test [3], 4.42%.

`CN(C)c1ccc(CN2CCC(CNC(=O)c3cc(-c4ccccc4Cl)cs3)C2)cc1` (stereo unspecified): the inhibition in test [1] is 0.57%; in test [2] it was -3.68%; in test [3], 0.7%.

`COc1ccc(C(=O)Nc2cc(Br)c3c(c2)CNCC3)cc1C(F)(F)F`: the inhibition in test [1] came to 4.52%; in test [2], 1.74%; in test [3], 1.37%.

For the compound `CCCCCNC(=N)N/N=C/c1c[nH]c2ccc(OC)cc12`, the results for the inhibition in test [1], in test [2] and in test [3] were 1.71%, 3.63% and -0.13%, respectively.

As for `CCCCCCCNCCNc1cc(C)nc2ccccc12`, the inhibition was 2.03% in test [1], 7.41% in test [2] and 2.79% in test [3].

For `O=C(NCCCCCN1CCC(c2c[nH]c3ccccc23)CC1)c1ccc(-c2ccccc2)nc1`, the inhibition in test [1] was determined as 2.41%; in test [2], 2.42%; in test [3], 2.97%.

On to `Cn1cnc2c(Nc3ccncc3)nc(-c3ccc4c(c3)OCO4)nc21`, for which the inhibition was determined as 8.06% in test [1], 6.78% in test [2] and 3.95% in test [3].

On to `Cc1ccc(NC(=O)c2ccc(CN3CCCN(CCC(C)C)CC3)cc2)cc1C`, for which the inhibition in test [1] was found to be 14.1%; in test [2] it was 14.9%; in test [3] it was 15.6%.

On to `CCNc1c2ccc(Cl)cc2nc2ccc(OC)cc12`, for which the values for the inhibition in test [1], in test [2] and in test [3] were 2.46%, 4.37% and 1.15%, respectively.

In the case of `Cc1ccc(Oc2ccccc2NC(=O)CCc2nc3ccccc3c(=O)[nH]2)cc1`, the inhibition in test [1] is 0.1%; in test [2] it was 0.95%; in test [3], 2.88%.

With `O=C(Nc1cccc(C(F)(F)F)c1)c1ccc(S(=O)(=O)NC2CCN(CC3CCCCC3)CC2)cc1`, the inhibition turned out to be 1.83% in test [1], 1.62% in test [2] and 5.57% in test [3].

`CC1(C)NC(N)=NC(=N)N1OCCc1cccc2ccccc12`: the values for the inhibition in test [1], in test [2] and in test [3] were 2.21%, 10.7% and 4.71%, respectively.

For the compound `O=C(C1CCN(C(c2ccccc2)c2ccc(Cl)c(Cl)c2)CC1)N1CC=CC1` (stereo unspecified), the inhibition was 0.54% in test [1], 3.99% in test [2] and -0.23% in test [3].

`CCOc1cc(O)c(-c2nc(N)ncc2-c2ccc3c(c2)OCCO3)cc1CC`: the inhibition is 9.25% in test [1], 11% in test [2] and 4.66% in test [3].

As for `CC(NC(=O)c1ccc(O)c(-c2ccc(Cl)c(Cl)c2)c1)C(=O)NCCN1CCCCC1` (stereo unspecified), the figures for the inhibition in test [1], in test [2] and in test [3] were -0.39%, 1.71% and 0.47%, respectively.

With `Oc1cccc(Nc2ccnc3cc(-c4ccncc4)ccc23)c1`, the inhibition came to 10.6% in test [1], 9.58% in test [2] and 8.68% in test [3].

Regarding `N#Cc1ccccc1N1CCN(C2CCC(NC(=O)c3n[nH]c4cc(C(F)(F)F)ccc34)CC2)CC1` (stereo unspecified), the inhibition in test [1] came to 2.94%; in test [2] it was 1.88%; in test [3], 0.43%.

As for `O=C(Nc1nccs1)c1cc(-c2cccnc2)nc2ccc(Br)cc12`, the inhibition is 7.77% in test [1], -0.8% in test [2] and -0.59% in test [3].

With `N#Cc1ccc(NC(=O)Nc2ccc3c(c2)CCN(C2CCC2)CC3)cc1`, the inhibition was 5.18% in test [1], 4.41% in test [2] and 3.26% in test [3].

For `COc1ccc2ccc(OC)c(CNCCCCCCNCc3c(OC)ccc4ccc(OC)cc34)c2c1`, the inhibition came out at 5.41% in test [1], 9.06% in test [2] and 4.72% in test [3].

Usually inhibition stands for the drop in the measured response relative to a control, in per cent.
